Assay results taken from PubChem BioAssay (Tox21).
Where “and” joins values, the source holds several entries; their conditions need not be identical. Equal entries are not always repeated. Records with an inconclusive call do not appear. Values without a mark were called inactive. Calls of active or inactive are those of the source. The call rests on the fitted dose curve; in most records, active means well fitted cell-killing curve with a large enough effect in the repeat runs; inconclusive means weak or mixed curves; inactive means no such curve, though single readings can be large or run the other way.

Experiment: qHTS assay to identify small molecule agonists of the peroxisome proliferator-activated receptor delta (PPARd) signaling pathway - cell viability counter screen (AID 743211); further: nearly all actives have a fitted effect of over 55% in size
Settings: PPARd-bla HEK293H viability, CellTiter-Glo luminescence, 17 h; series mostly up to 62.6 µM; activity change, negative = cytotoxicity: at the top concentration
Method in brief: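 Tox21 library compounds, delivered in DMSO, were incubated 17 h with PPARd-bla HEK293H cells; cytotoxicity was taken from CellTiter-Glo luminescence read 30 min after reagent addition.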
On the % scale 0 is the no-effect control and ±100 the full control effect; potency means the concentration at half of the fitted maximal effect.

| SMILES | Potency | activity change, negative = cytotoxicity |
| --- | --- | --- |
| CN1CCC[C@@H]1CCO[C@](C)(c1ccccc1)c1ccc(Cl)cc1 | 29.8 µM (active) |  |
| CCC(C)[O-].CCC(C)[O-].CCOC(=O)/C=C(/C)[O-].[Al+3] |  | -21.4% |
| O=C(O)c1ccc2cc(C(=O)O)ccc2c1 |  | -7.86% [at 81.1 µM] |
| CCC(C)(CCC(C)C)C(=O)[O][Sn]([CH3])([CH3])[O]C(=O)C(C)(CC)CCC(C)C (stereo not drawn) |  | -6.7% |
| O=C(O)CCN(C1(C(=O)NO)CCCC1)S(=O)(=O)c1ccc(Oc2ccc(F)cc2)cc1 |  | -1.26% |
| CC1=CCC(=C(C)C)CC1 |  | 1.5% |
| CCN(CCN)c1cccc(C)c1 | inactive |  |
| CC(C)(C)c1ccc(C(O)CCCN2CCC(C(O)(c3ccccc3)c3ccccc3)CC2)cc1 (stereo not drawn) | 10.6 µM (active) |  |
| CC(=O)[C@H]1CC[C@H]2[C@@H]3CCC4=CC(=O)CC[C@]4(C)[C@H]3CC[C@]12C | 48.7 µM (active) |  |
| COc1cc(/C=C/c2ccccc2)oc(=O)c1 |  | -0.409% [at 81.1 µM] |
| Cc1c2ccccc2c(C)c2c1ccc1ccccc12 | 48.5 µM (active) and 38.9 µM (active) |  |
| COCCOc1cc2cc(C(=O)NC3CCN(C(C)C)CC3)n(CC(=O)Nc3ccc(Cl)cn3)c2cn1 |  | -5.04% |
| COc1cccc(OC)c1C(=O)O |  | -6.2% |
| O=C(O)c1cc(-c2ccc(F)cc2F)ccc1O |  | -12.7% |
| O=C(O)c1cc(N=Nc2ccc([N+](=O)[O-])cc2)ccc1O |  | -24.3% |
| CCCC(=O)OCOC(=O)C1=C(C)NC(C)=C(C(=O)OC)C1c1cccc(Cl)c1Cl (stereo not drawn) |  | 3.17% |
| Clc1ccnc(Cl)n1 |  | 6.38% [at 81.1 µM] |
| CCO[Si](OCC)(OCC)OCC |  | 8.28% [at 81.1 µM] |
